Results from PubChem BioAssay.
The source made the active and inactive calls. Unless noted, the rule behind the calls is not given here.

Key:
[1] = A549 cell viability effects, profiling panel, calcein-AM fluorescence, 48 h, basal (AID 1162); conditions: higher = more signal; note: test concentration not given here
[2] = adipocyte viability effects, profiling panel, cell-based, 3T3-L1 adipocytes, calcein-AM fluorescence, 48 h, basal (AID 1163); conditions: 3T3-L1 adipocytes viability, higher = more signal; note: test concentration not given here
[3] = HepG2 cell viability effects, profiling panel, calcein-AM fluorescence, 48 h, basal (AID 1164); conditions: higher = more signal; note: test concentration not given here
[4] = MM1S cell viability effects, profiling panel, calcein-AM fluorescence, 48 h, basal (AID 1165); conditions: higher = more signal;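 note: viability of MM1S multiple myeloma cells under basal unstimulated conditions; test concentration not given here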
[5] = basal RPMI8226 viability, no added stimulus, profiling panel, cell-based, calcein-AM fluorescence, 48 h, PK04 Diversity Set (AID 1166); conditions: RPMI8226 myeloma viability, higher = more signal;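 note: cells grown under basal conditions without added stimulus; test concentration not given here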
[6] = basal HepG2 mitochondrial membrane potential changes, profiling panel, cell-based, JC-1 fluorescence, 24 h, 100 nL compound (AID 1167); conditions: higher = more signal; note: test concentration not given here
[7] = basal 3T3-L1 adipocyte mitochondrial potential changes, profiling panel, cell-based, JC-1 fluorescence, 3T3-L1 adipocytes, 24 h, 100 nL compound (AID 1168); conditions: JC-1 mitochondrial fluorescence, higher = more signal, called active from +8 up or from −8 down; note: test concentration not given here
[8] = basal RPMI8226 mitochondrial membrane potential changes, profiling panel, cell-based, JC-1 fluorescence, 24 h, 100 nL compound (AID 1169); conditions: RPMI8226 myeloma, JC-1 mitochondrial potential fluorescence, higher = more signal; note: test concentration not given here
[9] = basal MM1S mitochondrial membrane potential changes, profiling panel, cell-based, JC-1 fluorescence, 24 h, 100 nL compound (AID 1170); conditions: higher = more signal; note: test concentration not given here
[10] = A549 lung cancer cell viability effects, profiling panel, resazurin fluorescence, 24 h, PK04 Diversity Set (AID 1171); conditions: higher = more signal, called active from +8 up or from −8 down; note: test concentration not given here
[11] = HepG2 liver cancer cell viability effects, profiling panel, resazurin fluorescence, 24 h, PK04 Diversity Set (AID 1172); conditions: higher = more signal; note: test concentration not given here
[12] = basal S. cerevisiae growth modulation, no modifier, primary screen, OD600, strain BY4716, 24 h, basal condition (AID 1173); conditions: OD600, 24 h, higher = more signal, called active from +8 up or from −8 down
[13] = MM1S myeloma cell viability, profiling panel, resazurin fluorescence, basal, 24 h, PK04 Diversity Set (AID 1174); conditions: higher = more signal, called active from +8 up or from −8 down;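 note: MM1S multiple myeloma cell line; test concentration not given here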
[14] = biological target: Dihydroorotate dehydrogenase (quinone), mitochondrial (Plasmodium falciparum (isolate 3D7)) (UniProt Q08210); test: PfDHODH enzyme inhibitors, primary screen, biochemical, C-terminal His tag, absorbance 600 nm (AID 1175); conditions: DCIP absorbance 600 nm, higher = more signal, called active from +8 up or from −8 down;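 note: recombinant parasite enzyme with a five histidine tag at its C terminus; test concentration not given here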
Chain of Dihydroorotate dehydrogenase (quinone), mitochondrial (Plasmodium falciparum (isolate 3D7)) (Q08210 whole entry, looked up): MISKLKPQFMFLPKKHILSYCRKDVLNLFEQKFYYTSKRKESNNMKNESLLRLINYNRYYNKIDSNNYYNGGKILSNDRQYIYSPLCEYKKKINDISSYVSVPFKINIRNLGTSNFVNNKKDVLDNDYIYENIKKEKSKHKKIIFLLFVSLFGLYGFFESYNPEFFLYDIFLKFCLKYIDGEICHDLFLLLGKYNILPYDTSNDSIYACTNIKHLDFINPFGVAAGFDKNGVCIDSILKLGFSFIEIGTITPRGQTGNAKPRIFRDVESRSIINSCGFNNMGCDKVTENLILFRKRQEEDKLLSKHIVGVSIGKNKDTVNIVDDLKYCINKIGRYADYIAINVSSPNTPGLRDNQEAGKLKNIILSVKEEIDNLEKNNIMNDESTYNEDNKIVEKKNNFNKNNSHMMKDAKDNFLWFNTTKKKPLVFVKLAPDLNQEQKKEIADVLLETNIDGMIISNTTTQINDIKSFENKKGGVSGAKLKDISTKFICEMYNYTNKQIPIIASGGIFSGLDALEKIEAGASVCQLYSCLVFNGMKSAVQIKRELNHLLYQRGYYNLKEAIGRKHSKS

[15] = P. aeruginosa biofilm formation inhibitors, primary screen, strain PAO1, LB-PBS medium, absorbance 600 nm (AID 1176); note: test concentration not given here; conditions: P. aeruginosa PAO1 growth/biofilm, A600, 12 h; higher = more signal
[16] = S. cerevisiae RM11-1a growth modifiers, primary screen, strain RM11-1a, OD600, basal, 24 h (AID 1177); conditions: OD600, 24 h, higher = more signal, called active from +8 up or from −8 down;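 note: cultures grown under basal conditions with no added stressor; test concentration not given here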
[17] = E. coli acrAB mutant growth effects, primary screen, E. coli filamentation inducers, strain DRC39, OD650, 24 h (AID 1178); conditions: higher = more signal, called active from +8 up or from −8 down;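 note: growth measured as culture turbidity by optical density at 650 nm; test concentration not given here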
[18] = E. coli acrAB mutant growth effects, primary screen, E. coli filamentation inducers, strain DRC39, OD650, 48 h (AID 1179);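 note: screen aims at cell division blockers that make cells filament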; conditions: E. coli DRC39 delta-acrAB growth, higher = more signal, called active from +8 up or from −8 down
[19] = RPMI8226 myeloma cell viability, profiling panel, resazurin fluorescence, basal, 24 h, PK04 Diversity Set (AID 1180); conditions: higher = more signal;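 note: RPMI8826 multiple myeloma cell line at 5000 cells per well; test concentration not given here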
[20] = biological target: E3 ubiquitin-protein ligase XIAP (Homo sapiens) (UniProt P98170); test: XIAP binders, primary screen, biophysical, small-molecule microarray, fluorescence 635 nm (AID 1181); conditions: small-molecule microarray binding, higher = more signal;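 note: score merges 667 nm emission and signal to noise over triplicate slides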
Chain of E3 ubiquitin-protein ligase XIAP (Homo sapiens) (P98170 whole entry, looked up): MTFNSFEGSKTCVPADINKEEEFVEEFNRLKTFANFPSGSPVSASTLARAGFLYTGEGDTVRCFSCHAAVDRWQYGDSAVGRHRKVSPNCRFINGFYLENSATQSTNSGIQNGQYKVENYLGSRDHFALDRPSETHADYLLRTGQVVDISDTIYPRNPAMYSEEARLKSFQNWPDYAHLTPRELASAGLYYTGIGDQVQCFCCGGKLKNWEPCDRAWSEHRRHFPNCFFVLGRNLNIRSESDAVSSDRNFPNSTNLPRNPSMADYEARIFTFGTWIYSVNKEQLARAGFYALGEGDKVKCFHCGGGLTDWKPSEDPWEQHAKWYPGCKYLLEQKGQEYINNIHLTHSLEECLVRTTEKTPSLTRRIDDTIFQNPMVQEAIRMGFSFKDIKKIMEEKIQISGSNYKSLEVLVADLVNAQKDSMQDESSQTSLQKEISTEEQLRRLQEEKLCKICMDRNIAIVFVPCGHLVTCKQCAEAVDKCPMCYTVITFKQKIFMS

Structure (SMILES) | z-score [1] | z-score [2] | z-score [3] | z-score [4] | z-score [5] | z-score [6] | z-score [7] | z-score [8] | z-score [9] | z-score [10] | z-score [11] | z-score [12] | z-score [13] | composite z-score [14] | z-score [15] | z-score [16] | z-score [17] | z-score [18] | z-score [19] | composite z-score [20]
CCOC(=O)[C@H](CC(C)C)NC(=O)CCC1CC(OC(=O)NCCc2ccc(F)cc2)CC2(CCCC(COC(=O)NCC3CCCCC3)O2)O1 (stereo not given in full) | -0.656 | 0.0504 | -0.843 | -0.222 | 0.444 | -1.77 | -0.293 (inactive) | -0.168 | -0.24 | 0.21 (inactive) | 1.1 | 0.776 (inactive) | 0.0789 (inactive) | -0.161 (inactive) | 0.201 (inactive) | -0.547 (inactive) | -0.0313 (inactive) | -1.02 (inactive) | 0.738 | -0.153
CCCNC(=O)OC[C@H]1O[C@H](CCON=C(C)CCN2CCCc3nc(C)c(C)cc32)C=C[C@@H]1Oc1ccc(OC)cc1 | 0.476 | 1.43 | -0.243 | -0.878 | -1.57 | 2.15 | -1.09 (inactive) | 0.455 | 0.023 | 1.21 (inactive) | 0.691 | 0.766 (inactive) | -0.291 (inactive) | 0.0151 (inactive) | 0.9 (inactive) | -0.295 (inactive) | 0.908 (inactive) | 0.557 (inactive) | 1.46 | 0.284
CCc1cc2c(nc1CC)CCN(CCC(C)=NO[C@H](C)c1cn([C@@H]3COC[C@H]3O)nn1)C2 | 0.821 | -0.744 | 1.75 | 0.546 | -0.329 | 0.338 | 0.367 (inactive) | -0.121 | -0.676 | -0.574 (inactive) | -0.51 | 0.485 (inactive) | -1.4 (inactive) | -0.0125 (inactive) | -0.643 (inactive) | 0.431 (inactive) | 0.415 (inactive) | 0.741 (inactive) | -0.828 | 0.0368
C[C@H]1COC(=O)[C@@H]2CCCN2C(=O)[C@@H](C)COC(=O)[C@H](Cc2ccccc2)NC1=O | -0.398 | -0.501 | -0.501 | 0.119 | -0.364 | 0.278 | -0.906 (inactive) | -0.287 | -0.825 | 0.264 (inactive) | 0.409 | 0.0852 (inactive) | -0.208 (inactive) | -0.926 (inactive) | -0.348 (inactive) | -0.231 (inactive) | 0.0861 (inactive) | 0.503 (inactive) | 0.586 | 1.05
COC(=O)[C@H](C)NC(=O)CCC1CC(OC(=O)NCc2ccc3c(c2)OCO3)CC2(CCCC(COC(=O)NCC(c3ccccc3)c3ccccc3)O2)O1 (stereo not given in full) | -0.641 | 0.155 | -2.9 | -3.53 | -3.99 | -1.01 | -0.013 (inactive) | -0.0228 | -0.794 | 1.76 (inactive) | 0.0245 | -1.23 (inactive) | 0.177 (inactive) | -2.67 (inactive) | -0.895 (inactive) | 0.0477 (inactive) | -0.341 (inactive) | 0.532 (inactive) | -0.0511 | -0.0734
CON=Cc1ccc(C(=O)N2[C@H](c3ccc(C)cc3)[C@@H](C)CC[C@H]2C(=O)OC)cc1 | 0.281 | 0.0609 | -0.296 | 0.336 | 0.0411 | 0.129 | 0.345 (inactive) | 0.344 | 1.07 | 1.03 (inactive) | 0.259 | -2.35 (inactive) | 0.37 (inactive) | 0.442 (inactive) | -0.066 (inactive) | -0.308 (inactive) | 0.743 (inactive) | 0.0138 (inactive) | 0.589 | -0.0559
C#CCCCON=C1C[C@@H](O)[C@@H](O)[C@@H]2[C@@H]3C(=O)N(c4ccc(F)cc4F)C(=O)[C@@H]3CC[C@@H]12 | -0.194 | -0.566 | -1.07 | 0.344 | -0.865 | 0.843 | -1.15 (inactive) | 0.0995 | -0.413 | 0.193 (inactive) | 1.49 | -0.652 (inactive) | 0.225 (inactive) | -0.278 (inactive) | -1.25 (inactive) | -1.07 (inactive) | -0.0313 (inactive) | -0.152 (inactive) | 0.33 | -0.0786
CC(C)=CCCC(C)=CCON=C1C[C@@H](O)[C@@H](O)[C@@H]2[C@@H]3C(=O)N(C(C)(C)C)C(=O)[C@@H]3CC[C@H]12 | 0.0088 | 0.729 | -0.465 | 0.387 | -0.306 | -0.00723 | 0.111 (inactive) | -0.15 | 0.598 | -0.624 (inactive) | -0.369 | -0.352 (inactive) | -0.274 (inactive) | -0.108 (inactive) | 0.152 (inactive) | -0.264 (inactive) | 0.27 (inactive) | 0.612 (inactive) | -0.245 | -0.172
C#CCCCON=C1C[C@@H](O)[C@@H](O)[C@@H]2[C@@H]3C(=O)N(C(C)(C)C)C(=O)[C@@H]3CC[C@@H]12 | -0.145 | -0.619 | -0.486 | 0.154 | 0.381 | -0.465 | -0.286 (inactive) | -0.0943 | -0.283 | -0.152 (inactive) | -0.202 | 0.595 (inactive) | -1.24 (inactive) | 0.289 (inactive) | 0.0001 (inactive) | 0.438 (inactive) | -0.35 (inactive) | -0.278 (inactive) | 0.0444 | -0.0939
